Source: PubChem BioAssay (NCATS)
Values joined by “and” are separate entries in the source; they are usually repeats but may differ in a detail not shown here. Identical values can stand only once. Records with an inconclusive call do not appear. Unmarked numbers belong to inactive results. Calls follow the shape of the dose curve; as a rule, active = well fitted activation curve with a large enough effect; inconclusive = small, poorly fitted or top-dose-only effect; inactive = no such curve, though single readings can be large or run the other way.

target: Cellular tumor antigen p53 (Homo sapiens) (UniProt P04637); assay: Primary qHTS for small molecule compounds that upregulate eGFP-tagged delta133p53alpha (in N-terminal) cells. (AID 2060322); details: NCI-H358 eGFP-delta133p53alpha fluorescence, 24 h; activation: active compounds read high;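 also: series mostly up to about 56 µM; 0% = DMSO vehicle and 100% = reference activator; nearly all actives have a fitted effect of over 75% in size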
Sequence (P04637 whole entry, looked up): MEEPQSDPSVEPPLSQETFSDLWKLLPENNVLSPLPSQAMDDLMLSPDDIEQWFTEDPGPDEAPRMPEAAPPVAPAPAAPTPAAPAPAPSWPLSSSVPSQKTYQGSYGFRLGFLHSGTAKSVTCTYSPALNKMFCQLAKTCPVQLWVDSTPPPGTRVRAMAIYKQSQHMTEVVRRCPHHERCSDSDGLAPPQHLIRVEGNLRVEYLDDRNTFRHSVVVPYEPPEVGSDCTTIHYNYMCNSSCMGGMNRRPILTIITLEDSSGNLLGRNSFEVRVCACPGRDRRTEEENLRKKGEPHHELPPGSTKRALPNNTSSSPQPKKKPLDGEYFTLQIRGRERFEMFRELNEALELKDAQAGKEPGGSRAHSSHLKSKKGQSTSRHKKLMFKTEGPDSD
How it was run: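 NCI-H358 cells pre-induced 24 h with 10 ng/ml doxycycline to express N-terminal eGFP-delta133p53alpha, then dosed 24 h at 37C without doxycycline; fixed, Hoechst-stained, GFP intensity by laser scanning cytometry, normalized to DMSO (0%) and 57.5 uM 5-azacytidine (100%).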

Row | SMILES | activation
1 | NC(=O)n1c(O)c(C(=O)c2cccs2)c2cc(Cl)ccc21 | -6.21%
2 | O=C(O)CCCCC1CCSS1 (configuration not stated) | 5.08%
3 | C[C@H]1C[C@H]2[C@@H]3CCC4=CC(=O)C=C[C@]4(C)[C@@H]3C(=O)C[C@]2(C)[C@@]1(O)C(=O)CO | -19.3%
4 | CON=C(C(=O)N[C@@H]1C(=O)N2C(C(=O)O)=C(Cn3ccc(=N)n3CCO)CS[C@H]12)c1csc(N)n1 | 23.9%
5 | C[C@]12C=CC(=O)C=C1[C@@H](F)C[C@@H]1[C@@H]2[C@@H](O)C[C@@]2(C)[C@H]1CC[C@]2(O)C(=O)CO | 7.53%
6 | CC[C@H](NC(=O)[C@H](C)NC)C(=O)N1C[C@@H](O)C[C@H]1Cc1c(-c2[nH]c3cc(F)ccc3c2C[C@H]2C[C@H](O)CN2C(=O)[C@H](CC)NC(=O)[C@H](C)NC)[nH]c2cc(F)ccc12 | 21.3%
7 | COc1ccc(C=CC(=O)Nc2ccccc2C(=O)O)cc1OC | 5.12%
8 | CN1C(=O)c2ccccc2C1=O | 7.53%
9 | CCCCC(O)/C=C(C)/C=C/C=C/C(=O)N1CCCC1=O (configuration not stated) | 13.4%
10 | O=C(CN1CCNCC1)NC1CCCCC1 | 7.53%
11 | Nc1cccc2c1CN(C1CCC(=O)NC1=O)C2=O (configuration not stated) | 21.6% and -10.9%
12 | O=c1ccn([C@@H]2O[C@H](CO)[C@H](O)[C@H]2O)c(=O)[nH]1 | 8.95%
13 | CNc1nc(-c2ccc3c(N)n[nH]c3c2)cc(N2C[C@@H](C(=O)NC3CCCCC3)CC[C@@H]2C)n1 | -21.3%
14 | CC(=O)C1=C(O)C=C2Oc3c(C(C)=O)c(O)c(C)c(O)c3C2(C)C1=O (configuration not stated) | 47.4%
15 | O=C(NCN1CCOCC1)c1cnccn1 | -15.3%
16 | CCNC(=O)Nc1ccc(-c2nc3c(c(N4CCOC[C@H]4C)n2)CCN(C2COC2)C3)cc1 | 5.73%
17 | CN1CCN(c2cc3c(cc2F)c(=O)c(C(=O)O)cn3-c2ccc(F)cc2)CC1 | 20.1%
18 | CCCCC(CC)COC(=O)c1ccccc1C(=O)O (configuration not stated) | -12.6%
19 | CC(C)CCCC(C)CCCC(C)CCCCC(C)CCCC(C)CCCC(C)C (configuration not stated) | 14.1%
20 | Cc1ccccc1N=Nc1ccc(N=Nc2c(O)ccc3ccccc23)c(C)c1 | -17.5%
21 | CCCCC1(COC(=O)CCC(=O)O)C(=O)N(c2ccccc2)N(c2ccccc2)C1=O | -7.34%
22 | CCn1c(-c2nc3cc(C(=O)N4CCC[C@@H](N)C4)cc(OC)c3n2C)cc2ccccc21 | -14.5%
23 | Nc1ccc(S(=O)(=O)NCc2ccccc2)cc1 | -10%
24 | C[C@H]1O[C@@H](n2cc(F)c(=O)[nH]c2=O)[C@H](O)[C@H]1O | 0.294%
25 | O=C(N/N=C/c1ccc([N+](=O)[O-])o1)c1ccc(O)cc1 | 24.3%
26 | CC(C)(C)[C@H](NC(=O)c1ccc(N)c(Cl)c1)C(=O)N1CCC[C@@H]1C(=O)N[C@H](C#N)CC(=O)O | -1.07%
27 | CN1Cc2cc(C(=O)N3CCC(C4CCNCC4)CC3)ccc2N[C@@H](CC(=O)O)C1=O | 20.1%
